Results reported in the supplement of paper PMC9694430.

Tests used:
Experiment in all cases: thermal shift delta Tm vs DMSO control; higher = stronger stabilization (binding)
Details in all cases: 12.5 µM; protein concentration 2 µM
[1] = test system: LOC_OS01G01410-cb001
Outline: (§1)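 Thermal shift values come from differential scanning fluorimetry on purified rice kinase domains made in E. coli, with melting temperatures obtained from Boltzmann fits. Samples of 19.5 μl held 2 μM kinase, 100 mM potassium phosphate pH 7.5, 150 mM NaCl, 10% glycerol, 5 × SYPRO Orange and compound in DMSO, and were heated from 25°C to 95°C at 0.05°C/s. Each shift is a triplicate mean relative to the DMSO-only protein sample.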

[2] = test system: LOC_OS01G02750-cb003
Outline: as §1

[3] = test system: LOC_OS01G10900-cb004
Outline: as §1

[4] = test system: LOC_OS01G13800-cb001
Outline: as §1

[5] = test system: LOC_OS01G14860-cb001
Outline: as §1

[6] = test system: LOC_OS01G21960-cb002
Outline: as §1

[7] = test system: LOC_OS01G39600-cb002
Outline: as §1

[8] = test system: LOC_OS01G48390-cb002
Outline: as §1

[9] = test system: LOC_OS01G51400-cb002
Outline: as §1

[10] = test system: T1, LOC_OS01G52050-cb004
T1 sequence (whole entry): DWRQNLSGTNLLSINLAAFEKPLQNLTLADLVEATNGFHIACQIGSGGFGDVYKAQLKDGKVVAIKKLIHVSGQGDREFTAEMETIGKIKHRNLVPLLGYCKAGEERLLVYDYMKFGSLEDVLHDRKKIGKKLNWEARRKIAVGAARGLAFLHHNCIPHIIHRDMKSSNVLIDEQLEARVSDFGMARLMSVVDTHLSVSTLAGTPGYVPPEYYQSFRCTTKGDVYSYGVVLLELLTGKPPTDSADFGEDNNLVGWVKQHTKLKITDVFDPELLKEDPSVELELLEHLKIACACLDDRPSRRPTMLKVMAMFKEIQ
Outline: as §1

[11] = test system: LOC_OS01G57100-cb003
Outline: as §1

[12] = test system: LOC_OS01G60330-cb001
Outline: as §1

[13] = test system: LOC_OS01G60700-cb002
Outline: as §1

[14] = test system: LOC_OS01G63280-cb003
Outline: as §1

[15] = test system: LOC_OS01G67340-cb003
Outline: as §1

[16] = test system: LOC_OS01G70970-cb002
Outline: as §1

[17] = test system: LOC_OS02G07810-cb001
Outline: as §1

[18] = test system: LOC_OS02G08530-cb003
Outline: as §1

[19] = test system: LOC_OS02G14120-cb001
Outline: as §1

[20] = test system: LOC_OS02G17970-cb001
Outline: as §1
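Note: purified Escherichia coli-expressed rice kinase domain construct.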

Row | SMILES | thermal shift delta Tm [1] [°C] | thermal shift delta Tm [2] [°C] | thermal shift delta Tm [3] [°C] | thermal shift delta Tm [4] [°C] | thermal shift delta Tm [5] [°C] | thermal shift delta Tm [6] [°C] | thermal shift delta Tm [7] [°C] | thermal shift delta Tm [8] [°C] | thermal shift delta Tm [9] [°C] | thermal shift delta Tm [10] [°C] | thermal shift delta Tm [11] [°C] | thermal shift delta Tm [12] [°C] | thermal shift delta Tm [13] [°C] | thermal shift delta Tm [14] [°C] | thermal shift delta Tm [15] [°C] | thermal shift delta Tm [16] [°C] | thermal shift delta Tm [17] [°C] | thermal shift delta Tm [18] [°C] | thermal shift delta Tm [19] [°C] | thermal shift delta Tm [20] [°C]
1 | CCCCCCCCCCCCCCCCCCOP(=O)([O-])OC1CC[N+](C)(C)CC1 [Perifosine (KRX-0401)] | -2.46 | -3.08 | -2.19 | -2.02 | -1.55 | -1.07 | -4.67 | -1.63 | -3.01 | -2.26 | -2.51 | -0.68 | -0.73 | -3.09 | -1.14 | -3.45 | -0.99 | -1.07 | -2.06 | -0.45
2 | C=CC(=O)N1CCN(CCCn2c(=O)c(-c3c(Cl)c(OC)cc(OC)c3Cl)cc3cnc(NC)nc32)CC1 | 0.19 | 0.26 | 0.4 | -0.37 | 0.42 | 0.28 | 0.11 | 0.23 | 0.12 | 0.46 | 1.48 | -0.24 | 0.2 | -0.06 | 0.02 | 0.17 | -0.82 | 0.53 | 0.67 | -0.31
3 | N[C@@H]1CCCN(c2c(/C=C3\SC(=O)NC3=O)cccc2-c2ccccc2)C1 | 0.41 | 0.59 | 0.27 | -0.81 | 0.66 | 0.65 | 0.1 | 0.27 | 0 | -0.01 | 0.49 | -0.07 | 0.8 | -0.31 | -0.25 | 0.19 | 0.55 | 0.62 | -0.31 | -0.03
4 | COc1ccc2[nH]cc(/C=C3\C(=O)Nc4ccc(NC(=O)CCN5CCCCC5)cc43)c2c1 | 0.24 | 1.49 | 0.91 | 1.6 | 2.18 | 1.64 | 0.22 | 0.82 | 0.58 | 0.72 | 0.21 | 1.51 | 1.62 | 1.06 | 1.09 | 0.85 | 0.83 | 1.82 | 1.59 | 1.88
5 | CCNc1nc(Nc2cc(F)c(C(=O)N3CCOCC3)cc2OC)ncc1C(F)(F)F | 0.11 | 0.63 | 0.25 | 0.11 | 1.18 | 0.79 | 0.15 | 0.72 | 0.2 | -0.2 | 0.61 | 1.21 | 0.71 | 0.15 | 0.32 | 0.73 | -0.04 | 1.3 | 0.5 | 0.54
6 | COCCOc1ccc2c(c1)ncn2-c1ccc2cccc(N3CCC(N)CC3)c2n1 | 0.39 | 7.25 | 1.08 | -0.56 | 1.89 | 3.75 | 2.09 | 0.21 | -0.08 | 10.9 | 1.13 | 0.82 | 0.15 | 1.35 | 2.25 | 8.53 | 0.59 | 3.85 | 11 | 0.26
